Measurements: PubChem BioAssay (NCATS)
Records with an inconclusive call do not appear. Active and inactive are the calls of the source. The call rests on the fitted dose curve; in most records, active means well fitted inhibition curve with a large enough effect; inconclusive means small, poorly fitted or top-dose-only effect; inactive means flat fitted curve, though single readings scatter.

Assay: qHTS for Inhibitors of Plasmodium falciparum (DD2) proliferation (AID 504314)
Details: P. falciparum Dd2 in erythrocytes, SYBR Green growth, 72 h; series mostly up to 6.11 µM; activity, negative = inhibition: at the top concentration
Source text: Plasmodium falciparum is a virulent malarial parasite that kills 1-2 million people worldwide each year. Malaria not only inflicts tremendous suffering and morbidity on the human population, but has dramatically influenced the course of civilization with profound sociological and economic implications (Shah, S. 2010). Transmitted by mosquitoes, the sporozoite form of the parasite enters the blood stream to infect hepatocytes, where they become merozoites that infect red blood cells (erythrocytes). Within erythrocytes, merozoites begin a […] cycle of growth and division, after which the parasite is released to infect new red blood cells. Gametocytes, which form within erythrocytes as well, circulate in the bloodstream and are ingested by the mosquito, thereby completing the life cycle (see CDC website). To profile malarial lines for differential chemical responses and to identify inhibitors of malarial growth, an assay that measures P. falciparum growth and replication within erythrocytes was employed. This assay uses a DNA binding fluorescent dye (SYBR Green) to detect parasite DNA following cell lysis. Because mature erythrocytes lack DNA, only Plasmodium-derived DNA is detected. The P. falciparum line cp250, derived from a malarial isolate from Cambodia, (Mu, J., et al. 2010) was added to the panel of lines, Dd2, HB3, 7G8 and GB4 in this study.
Laboratory of Assay Development and Screening Technology [ADST] and NIH Chemical Genomics Center [NCGC]
Boston University, Chemistry Department, Center for Chemical Methodology and Library Development [CMLD-BU]
NIH National Institute of Allergy and Infectious Diseases [NIAID]
ADST Assay Protocol Summary:
The 1536-well SYBR Green viability assay was based on the method of Bennett et al (2004) and described previously in 1536-well format (Yuan J., et al. 2009). For screening 3 ul culture medium was dispensed into 1536 well black clear bottom plates (Aurora Biotechnologies) using a Multidrop Combi (Thermo Fisher Scientific Inc.), 23 nL compounds in DMSO were added by a pin transfer (Cleveland, P.H. and Koutz, P.J, 2005) using a pin tool-based delivery system (Kalypsys), and 5 ul of erythrocytes infected with P. falciparum one of five lines (cp250, Dd2, HB3, 7G8 or GB4, 0.3% parasitemia, 2.5% hematocrit final concentration) were added. The plates were incubated at 37C in a humidified incubator in 5% CO2 for 72 h, and 2 ul lysis buffer (20 mM Tris HCl, 10 mM EDTA, 0.16% saponin, 1.6% triton X, 10X SYBR Green I (supplied as 10,000X final concentration by Invitrogen) was added to each well. The plates were mixed for 25 sec with gentle shaking and incubated overnight at room temperature in the dark. The following morning, fluorescence intensity at 485(14) nm excitation and 535(25) nm emission wavelengths was measured on an EnVision (Perkin Elmer) plate reader. Plate reads were normalized relative to the control inhibitor (0.29 uM artemisinin) and vehicle (DMSO) wells present on each plate and then corrected by an algorithm using vehicle-only control plates at the beginning and end of the compound plate stack.
Shah, S. (2010). The Fever: how malaria has ruled humankind for 500,000 years. New York, Sarah Crichton Books.
CDC web site, http://www.cdc.gov/malaria/about/biology/index.html
Mu, J., Myers, R.A., Jiang, H., Liu, S., Ricklefs, S., Waisberg, M., Chotivanich, K., Wilairatana, P., Krudsood, S., White, N.J., et Plasmodium falciparum genome-wide scans for positive selection, recombination hot spots and resistance to antimalarial drugs Nature Genetics 2010, 42, pp 268-271
Bennett TN, Paguio, M., Gligorijevic, B., Seudieu, C., Kosar, A. D., Davidson, E., and Roepe, P. D. Novel, rapid, and inexpensive cell-based quantification of antimalarial drug efficacy Antimicrobial Agents Chemother. 2004, 48(5): pp 1807-10
Yuan J, Johnson RL, Huang RL, Wichterman J, Jiang HY, Hayton K, Fidock DA, Wellems TE, Inglese J, Austin CP, Su XZ. […]
Potency means the concentration at half of the fitted maximal effect.

Row | Structure (SMILES) | activity, negative = inhibition | Potency
1 | C=CCN1C(=O)CC[C@@]23C1=NC(C(=O)OC)=C(C(=O)OC)[C@@H]2N(C)c1ccccc13 | 1.81% (inactive) | 
2 | C[C@@H]1CC[C@H]2C(=O)N(Cc3cccc([N+](=O)[O-])c3)C[C@H](O)CN2[C@@H]1c1cccc(Br)c1 | -10.9% (inactive) | 
3 | COC(=O)CC=C[C@@H](C)[C@H](OC)c1c(Br)ccc2c1OCO2 | 0.963% (inactive) | 
4 | C=C(C(C)=O)C(O)c1cccc(OC)c1 (stereo not given) | -0.939% (inactive) | 
5 | COc1cccc([C@H]2Oc3ccc(OC)cc3C(=NOC[C@@H](O)COCc3ccco3)[C@H]2O)c1 | 0.987% (inactive) | 
6 | CC1(OC(=O)CCc2ccccc2)C(=O)C=C2C=C(c3ccsc3)OC=C2C1=O (stereo not given) | 4.88% (inactive) | 
7 | CC(CCC#N)[N+](=O)[O-] (stereo not given) | -7.71% (inactive) | 
8 | CC=CC1=CC2=CC(=O)C(C)(OC(=O)c3c(C)cc(O)cc3O)C(=O)C2=CO1 (stereo not given) | -2% (inactive) | 
9 | Cc1ccc(S(=O)(=O)n2c3ccccc3c3nnc(C(=O)c4ccccc4)nc32)cc1 | -3.01% (inactive) | 
10 | C=C(C)C(=O)OC[C@H]1CN2[C@H](c3ccc(Br)cc3)[C@H](C)CC[C@H]2C(=O)O1 | -1.55% (inactive) | 
11 | COc1cc2c(cc1OC)[C@@H]1O[C@](CCCCN3C(=O)c4ccccc4C3=O)(C2)Oc2c1c(=O)oc1ccccc21 |  | 1.5 µM (active)
12 | CCOC(=O)CCN1C(=O)[C@@H]2[C@H]3[C@H](O)[C@H](O)CC(=NNC(=O)OCc4ccc(OC)cc4)[C@H]3CC[C@H]2C1=O | -10.1% (inactive) | 
13 | COC(=O)C1=C(C)N(Cc2ccccc2)C(=O)NC1c1cccc(C(F)(F)F)c1 (stereo not given) | -9.23% (inactive) | 
14 | COC(=O)N[C@@H](c1cccc(F)c1)C(C(C)=O)C(=O)OC (stereo not given in full) |  | inactive
15 | O=C1[C@@H]2[C@H]3[C@H](O)[C@H](O)CC(=NOC[C@@H](O)COCc4ccco4)[C@@H]3CC[C@H]2C(=O)N1C1CCCCC1 | -8.03% (inactive) | 
16 | CC(C)=CCCC(C)=CCON=C1C[C@@H](O)[C@@H](O)[C@@H]2[C@H]3C(=O)N(Cc4ccc5c(c4)OCO5)C(=O)[C@@H]3CC[C@H]12 | -9.01% (inactive) | 
17 | C=CCOC(=O)N[C@@H](CC(C)C)C(C(=O)OC)=C(C)NCc1ccccc1 | -2.49% (inactive) | 
18 | CC(C)CON=C1C[C@@H](O)[C@@H](O)[C@@H]2[C@H]3C(=O)N(C[C@@H]4CCCO4)C(=O)[C@@H]3CC[C@H]12 | 1.41% (inactive) | 
19 | COC(=O)N1C(c2ccccc2)=Cc2ccccc2C1CC(C)=O (stereo not given) |  | inactive
20 | COC(=O)CCCC1=CC2=C(c3ccccc3)C(=O)C(C)(OC(=O)C3CCCC3)C(=O)C2=CN1Cc1ccc(OC)cc1 (stereo not given) | 1.81% [at 1.12 µM] (inactive) | 

Row | Structure (SMILES) | activity, negative = inhibition | Potency
21 | C#CCCOC(=O)N1C2=NC(C(=O)OC)=C(C(=O)OC)[C@@H]3N(C)c4ccccc4[C@]23C[C@H]1C(=O)OC |  | inactive
22 | C=C(C)CO[C@H]1C=C[C@@H](c2ccccc2)O[C@H]1CO | 3.5% (inactive) | 
23 | CC1(O)C(=O)C=C2C=C(c3ccc(C#N)cc3)OC=C2C1=O (stereo not given) | -4.35% (inactive) | 
24 | COc1ccc(-c2nc3c(c4c2C[C@H](c2ccccc2)OC4)CN(C(=O)Nc2cccc(C#N)c2)CC3)c(C)c1 | 2.23% [at 1.12 µM] (inactive) | 
25 | CC=COC(=O)N[C@@H](c1ccccc1)[C@]1(C(=O)OC)CCCC1=O | -0.688% (inactive) | 
26 | CC(=O)OC[C@H]1O[C@H](C#Cc2ccc(F)cc2F)C=C[C@H]1OC(C)=O | -6.45% (inactive) | 
27 | O=P1(O)Oc2c(c(-c3ccccc3)cc3ccc4ccccc4c23)-c2c(-c3ccccc3)cc3ccc4ccccc4c3c2O1 | -5.24% (inactive) | 
28 | CC(=O)OC[C@H]1O[C@H](C#CC(C)(C)C)C=C[C@H]1OC(C)=O |  | inactive
29 | CC(=O)OC[C@H]1O[C@H](CC=NO[C@@H](C)CN2CCCc3nc(C)c(C)cc32)C=C[C@@H]1OC(C)=O | 3.99% (inactive) | 
30 | CCCCc1cc2c(cn1)=C(OC(=O)C1CCCC1)C(C)(OC(=O)CC)C(=O)C=2 (stereo not given) | 0.367% [at 1.12 µM] (inactive) | 
31 | CC#CCN1c2ccccc2[C@]23CCC(=O)N(Cc4cccc(C(F)(F)F)c4)C2=NC(C(=O)OC)=C(C(=O)OC)[C@H]13 | -10.7% (inactive) | 
32 | CC1=C(C)CC(c2ccccc2)C(C(=O)c2ccccc2O)C1 (stereo not given) | -0.0001% (inactive) | 
33 | COc1ccc2c(c1)O[C@H](c1ccc3c(c1)OCO3)[C@@H](OC(=O)N[C@H]1CCCc3ccccc31)C2=O | -2.84% (inactive) | 
34 | Cn1c(-c2ccccc2)c(O)c(=O)c2ccccc21 | 0.733% (inactive) | 
35 | COC(=O)N[C@H](CC(C)=O)c1cccc(F)c1 | 0.929% (inactive) | 
36 | C#CCN1C(=O)CC[C@@]23C1=NC(C(=O)OC)=C(C(=O)OC)[C@@H]2N(C)c1ccccc13 | -3.75% (inactive) | 
37 | COc1cc(OC)c([C@@H]2O[C@H](CO)[C@@H](O)[C@H](O)[C@@H]2O)c(OC)c1 | -14.5% (inactive) | 
38 | COC(=O)CC=C1c2ccc(OC)cc2[C@@H](OC)[C@@H]1C | -0.925% (inactive) | 
39 | CC(CCN1CCc2nc(-c3ccccc3)c(-c3ccccc3)cc2C1)=NOC[C@@H](O)COCc1ccco1 | -11.1% (inactive) | 
40 | CCOC(=O)C1=CN(CCC=C(C)C)C(=O)N(C(C)=O)C1c1ccccc1 (stereo not given) | -4.72% (inactive) | 
